One assay relates to HPK1. Particulars: concentration: 1 μM, replicates: in singlicate, n = 1.
A further assay relates to HUNK. As to conditions: concentration: 1 μM, replicates: in singlicate, n = 1.
For another assay, the system named is ICK. As to conditions: concentration: 1 μM, replicates: in singlicate, n = 1.
The next assay relates to IGF1R. As to conditions: concentration: 1 μM, replicates: in singlicate, n = 1.
The next assay concerns T1, IKK-alpha.
T1 construct: gene CHUK
Particulars: concentration: 1 μM, replicates: in singlicate, n = 1.

The next assay concerns T2, IKK-beta.
T2 construct: gene IKBKB
As to conditions: concentration: 1 μM, replicates: in singlicate, n = 1.

For the next assay, the system named is T3, IKK-epsilon.
T3 construct: gene IKBKE
Particulars: concentration: 1 μM, replicates: in singlicate, n = 1.

The test system of another assay is INSRR. As to conditions: concentration: 1 μM, replicates: in singlicate; n = 1.
The next assay relates to INSR. Particulars: concentration: 1 μM, replicates: in singlicate, n = 1.
The next assay relates to IRAK1. Particulars: concentration: 1 μM, replicates: in singlicate, n = 1.
The next assay relates to IRAK3. Particulars: concentration: 1 μM, replicates: in singlicate, n = 1.
The subject of the next assay is IRAK4. Particulars: concentration: 1 μM, replicates: in singlicate, n = 1.
The test system of a further assay is ITK. Particulars: concentration: 1 μM, replicates: in singlicate, n = 1.
In assay [1] the test system is JAK1(JH1domain-catalytic). As to conditions: concentration: 1 μM, replicates: in singlicate, n = 1.
Assay [2] has as its system JAK1(JH2domain-pseudokinase). As to conditions: concentration: 1 μM, replicates: in singlicate, n = 1.
Assay [3] has as its system JAK2(JH1domain-catalytic). Particulars: concentration: 1 μM, replicates: in singlicate, n = 1.
Assay [4] relates to JAK3(JH1domain-catalytic). Particulars: concentration: 1 μM, replicates: in singlicate, n = 1.
The subject of another assay is T4, JNK1.
T4 construct: gene MAPK8
Particulars: concentration: 1 μM, replicates: in singlicate, n = 1.

A further assay concerns T5, JNK2.
T5 construct: gene MAPK9
Particulars: concentration: 1 μM, replicates: in singlicate, n = 1.

For another assay, the system named is T6, JNK3.
T6 construct: gene MAPK10
As to conditions: concentration: 1 μM, replicates: in singlicate, n = 1.

Values joined by “and” are separate entries in the source; they are usually repeats but may differ in a detail not shown here. Identical values can stand only once. Like-named read-outs stand apart in the source and are kept apart here.
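Further: KINOMEscan kinase panel screen.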

Take `CN(C1=C(c2ccccc2)C(=O)NC1=O)c1ccccc1` [SB-334860]: the “%Inh” value with HPK1 was found to be 0%; with HUNK it was 0%; with ICK it was 13%; in the assay with IGF1R, 12%; with IKK-alpha, 0%; in the assay with IKK-beta it was 0%. Moreover, the “%Inh” value is given as 27% with IKK-epsilon; 0% with INSRR; 5% in the assay on INSR; 0% with IRAK1; 0% in the assay on IRAK3; 0% in the assay on IRAK4. Also, the “%Inh” value with ITK was found to be 0%; in assay [1] it was 0%; in assay [2] it was 6%; in assay [3], 0%; in assay [4], 14%; in the assay with JNK1, 0%. The entries for the “%Inh” value in the assay with JNK2 and with JNK3 were 21% and 15%, respectively.

Take `O=C(NCCCN1CCOCC1)c1cccc(Nc2nccc(Nc3ccc(Oc4ccccc4)cc3)n2)c1` [GW663929]: the “%Inh” value was 8% in the assay with HPK1; 0% in the assay on HUNK; 0% in the assay on ICK; 0% in the assay with IGF1R; 0% with IKK-alpha; 0% with IKK-beta. Besides, the “%Inh” value was 0% in the assay on IKK-epsilon; 0% with INSRR; 15% in the assay with INSR; 28% in the assay on IRAK1; 63% in the assay with IRAK3; 0% in the assay with IRAK4. For the same molecule, the “%Inh” value turned out to be 0% in the assay with ITK; 46% in assay [1]; 21% in [2]; 82% in assay [3]; 0% in [4]; 33% with JNK1. Also, the “%Inh” value in the assay on JNK2 was determined as 25%; with JNK3 it was 16%.

With `Cc1cn2c(=O)cc(N3CCOCC3)nc2n1Cc1cccc(Cl)c1Cl` [GSK2334006], the “%Inh” value was 30% in the assay on HPK1; 9% in the assay on HUNK; 12% in the assay with ICK; 0% in the assay with IGF1R; 7% with IKK-alpha; 18% with IKK-beta. In addition, the “%Inh” value with IKK-epsilon turned out to be 3%; with INSRR it was 28%; in the assay with INSR it was 0%; in the assay on IRAK1, 0%; in the assay on IRAK3, 13%; with IRAK4, 5%. Further, the “%Inh” value was 14% with ITK; 2% in [1]; 0% in [2]; 2% in [3]; 0% in assay [4]; 18% in the assay with JNK1. Also, the “%Inh” value in the assay with JNK2 is recorded as 16%; in the assay with JNK3, 6%.

Regarding `Nc1nc(-c2ccc3c(N)n[nH]c3c2)cc(N2CCCC2)n1` [GSK2227430], the “%Inh” value with HPK1 came out at 39%; in the assay with HUNK, 0%; in the assay on ICK, 0%; in the assay with IGF1R, 0%; with IKK-alpha it was 0%; in the assay with IKK-beta it was 0%. The “%Inh” value with IKK-epsilon was found to be 40%; in the assay on INSRR, 0%; in the assay with INSR it was 0%; in the assay with IRAK1 it was 0%; with IRAK3, 0%; in the assay on IRAK4 it was 2%. For the same molecule, the “%Inh” value came to 0% in the assay on ITK; 0% in assay [1]; 11% in [2]; 0% in assay [3]; 0% in assay [4]; 5% with JNK1. The entries for the “%Inh” value in the assay with JNK2 and in the assay with JNK3 were 12% and 0%, respectively.

Consider `Cl.Cl.Cl.Fc1ccc(-c2ncn(C3CCNCC3)c2-c2ccnc(Nc3ccccc3)n2)cc1` [SB-238039], for which the “%Inh” value is 96.2% and 92.5% in the assay on HPK1 (1 µM); 61% and 0% in the assay with HUNK (1 µM); 0% and 34% in the assay on ICK (1 µM); 37% and 0% in the assay with IGF1R (1 µM); 34% and 0% with IKK-alpha (1 µM); 10% and 0% in the assay with IKK-beta (1 µM). The “%Inh” value is 0% and 3% in the assay on IKK-epsilon (1 µM); 0% in the assay on INSRR; 15% in the assay on INSR; 66% and 0% in the assay on IRAK1 (1 µM); 0% with IRAK3; 0% in the assay on IRAK4. Besides, the “%Inh” value in the assay on ITK (1 µM) is 5% and 14%; in assay [1] (1 µM), 0% and 8%; in assay [2] (1 µM), 15% and 0%; in assay [3] (1 µM), 44% and 0%; in assay [4], 0%; in the assay with JNK1 (1 µM) it was 97% and 96.3%. In addition, the “%Inh” value in the assay on JNK2 is 100%; in the assay with JNK3, 99.8%.

In the case of `NS(=O)(=O)CCc1cccc(Nc2nccc(-c3c(-c4cccc(NC(=O)c5c(F)cccc5F)c4)nn4ccccc34)n2)c1` [GSK336735], the “%Inh” value was determined as 56% with HPK1; 0% with HUNK; 0% with ICK; 73% in the assay on IGF1R; 0% in the assay with IKK-alpha; 0% with IKK-beta. For the same molecule, the “%Inh” value is on record as 33% with IKK-epsilon; 62% in the assay with INSRR; 39% in the assay on INSR; 0% in the assay on IRAK1; 16% with IRAK3; 9% in the assay on IRAK4. Further, the “%Inh” value in the assay on ITK was determined as 20%; in assay [1], 18%; in [2] it was 0%; in [3], 0%; in assay [4], 77%; with JNK1, 36%. Further, the “%Inh” value with JNK2 stood at 55%; in the assay with JNK3, 16%.

Turning to `C[C@@H](Oc1cc(-n2cnc3ccc(NC(=O)NC(C)(C)C)cc32)sc1C(N)=O)c1ccccc1Cl` [GSK346294], the “%Inh” value in the assay with HPK1 is given as 35%; in the assay with HUNK it was 0%; in the assay with ICK it was 0%; in the assay on IGF1R, 0%; in the assay with IKK-alpha it was 0%; in the assay on IKK-beta, 0%. The “%Inh” value came out at 23% in the assay with IKK-epsilon; 0% with INSRR; 0% in the assay on INSR; 15% in the assay on IRAK1; 12% in the assay on IRAK3; 0% with IRAK4. Besides, the “%Inh” value in the assay on ITK stood at 14%; in assay [1] it was 2%; in assay [2] it was 0%; in [3], 0%; in assay [4] it was 0%; with JNK1 it was 0%. Further, the entries for the “%Inh” value in the assay on JNK2 and in the assay with JNK3 were 6% and 0%, respectively.

For `NCCNS(=O)(=O)c1ccc(-c2ccnc3[nH]ccc23)cc1` [GSK977617], the “%Inh” value in the assay with HPK1 (1 µM) is 59% and 44%; with HUNK, 0%; with ICK (1 µM), 19% and 2%; in the assay on IGF1R (1 µM) it was 8% and 16%; in the assay with IKK-alpha (1 µM), 97.7% and 94.3%; in the assay with IKK-beta (1 µM), 99.4%. The “%Inh” value in the assay on IKK-epsilon (1 µM) is 29% and 32%; in the assay on INSRR, 2%; in the assay on INSR (1 µM), 18% and 4%; in the assay on IRAK1 (1 µM), 81% and 65%; in the assay with IRAK3 (1 µM) it was 60% and 39%; in the assay with IRAK4 (1 µM) it was 22% and 8%. Also, the “%Inh” value with ITK (1 µM) is 66% and 44%; in [1] (1 µM) it was 38% and 26%; in assay [2] (1 µM) it was 32% and 25%; in assay [3] (1 µM), 95.6% and 90.8%; in assay [4] (1 µM), 83% and 84%; with JNK1 (1 µM) it was 42% and 18%. Further, the “%Inh” value is 30% and 9% in the assay with JNK2 (1 µM); 27% and 15% in the assay on JNK3 (1 µM).

For `Cc1cccc(-c2nc(-c3ccc(S(C)(=O)=O)cc3)sc2-c2ccncc2)c1`, the “%Inh” value worked out at 0% with HPK1; 0% in the assay on HUNK; 0% in the assay on ICK; 7% with IGF1R; 0% in the assay on IKK-alpha; 1% in the assay on IKK-beta. Besides, the “%Inh” value in the assay with IKK-epsilon was 0%; in the assay on INSRR it was 7%; in the assay on INSR it was 8%; in the assay with IRAK1 it was 18%; in the assay on IRAK3, 33%; in the assay on IRAK4 it was 15%. Moreover, the “%Inh” value with ITK stood at 19%; in assay [1] it was 15%; in assay [2], 17%; in assay [3], 0%; in assay [4], 6%; in the assay with JNK1 it was 26%. Also, the “%Inh” value in the assay with JNK2 is on record as 28%; in the assay with JNK3, 33%.

As for `COc1ccc(S(=O)(=O)NC2CCN(c3cc(C)nc(Nc4cccc(C#N)c4)n3)CC2)cc1.O=C(O)C(F)(F)F` [GSK1653539], the “%Inh” value was 38% in the assay with HPK1; 2% in the assay with HUNK; 0% in the assay with ICK; 0% in the assay with IGF1R; 0% with IKK-alpha; 0% with IKK-beta. Besides, the “%Inh” value in the assay with IKK-epsilon is 49%; in the assay on INSRR, 0%; in the assay with INSR, 0%; in the assay with IRAK1 it was 0%; with IRAK3 it was 0%; with IRAK4, 0%. Further, the “%Inh” value in the assay on ITK is given as 10%; in assay [1], 34%; in assay [2] it was 0%; in assay [3], 0%; in assay [4], 0%; with JNK1, 0%. Moreover, the “%Inh” value amounted to 28% in the assay with JNK2 and 12% with JNK3.

These data come from paper PMC5540273 (PLoS ONE, 2017).
